Reference: PubChem BioAssay (NCI)
The panel holds about 83,000 compounds, 20% with a hit somewhere; the sample as a whole holds those more often.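 Plates (96-well) were seeded with cells, treated with compound at one concentration, and incubated for 48 hours before percent growth was determined.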 A number with no mark means an inactive call. The source made the active and inactive calls. The calls were made as follows: active = growth percent below 10; inactive = the rest.

Tests used:
Assay in all cases: NCI-60 one-dose screen, 48 h (100 = growth as untreated, 0 = no growth, -100 = all killed)
Details in all cases: 10 µM unless noted
NCI-H23 lung = system: NCI-H23 lung
NCI-H226 lung = system: NCI-H226 lung
NCI-H322M lung = system: NCI-H322M lung
HOP-62 NSCLC = system: HOP-62 NSCLC
NCI-H460 lung = system: NCI-H460 lung
HOP-92 NSCLC = system: HOP-92 NSCLC
NCI-H522 lung = system: NCI-H522 lung
A549/ATCC NSCLC = system: A549/ATCC NSCLC
786-0 renal = system: 786-0 renal
COLO 205 colon = system: COLO 205 colon
DU-145 prostate = system: DU-145 prostate
K-562 leukemia = system: K-562 leukemia
MALME-3M melanoma = system: MALME-3M melanoma
MDA-MB-231 breast = system: MDA-MB-231 breast
RXF 393 renal = system: RXF 393 renal
SF-268 CNS = system: SF-268 CNS
SF-295 CNS = system: SF-295 CNS
SF-539 CNS = system: SF-539 CNS
M14 melanoma = system: M14 melanoma
UACC-257 melanoma = system: UACC-257 melanoma

`COc1ccc(C2NC(=O)Nc3ccccc32)c(OC)c1` (configuration not stated) was tested, and the growth (NCI-H23 lung) was 102%, the growth (NCI-H226 lung) was 89.7% and the growth (NCI-H322M lung) was 96.6%. It also gave a growth (HOP-62 NSCLC) of 98.5%, a growth (NCI-H460 lung) of 101% and a growth (HOP-92 NSCLC) of 86.7%. It also gave a growth (NCI-H522 lung) of 91.6%, a growth (A549/ATCC NSCLC) of 98.4% and a growth (786-0 renal) of 103%. It also gave a growth (COLO 205 colon) of 112%, a growth (DU-145 prostate) of 112% and a growth (K-562 leukemia) of 93.7%. It also gave a growth (MALME-3M melanoma) of 85.6%, a growth (MDA-MB-231 breast) of 94.7% and a growth (RXF 393 renal) of 110%. It also gave a growth (SF-268 CNS) of 100%, a growth (SF-295 CNS) of 94.2% and a growth (SF-539 CNS) of 93.8%. It also gave a growth (M14 melanoma) of 95.6%.

For `c1ccc(C2Cc3ccccc3C2=NC2CCCCC2)cc1` (configuration not stated), the growth (NCI-H23 lung) was 98.1%, the growth (NCI-H226 lung) was 100% and the growth (NCI-H322M lung) was 102%. For the same molecule, the growth (HOP-62 NSCLC) was 113%, the growth (NCI-H460 lung) was 116% and the growth (HOP-92 NSCLC) was 68.4%. It also gave a growth (NCI-H522 lung) of 88.8%, a growth (A549/ATCC NSCLC) of 103% and a growth (786-0 renal) of 97.5%. For the same molecule, the growth (COLO 205 colon) was 115%, the growth (DU-145 prostate) was 115% and the growth (K-562 leukemia) was 99.6%. It also gave a growth (MALME-3M melanoma) of 116%, a growth (MDA-MB-231 breast) of 97.2% and a growth (RXF 393 renal) of 110%. For the same molecule, the growth (SF-268 CNS) was 102%, the growth (SF-539 CNS) was 89.3% and the growth (UACC-257 melanoma) was 110%. The growth (M14 melanoma) was 91.7%.

Work on `Oc1cc(/C=C/c2nc(N3CCOCC3)c3cc(Cl)c(Cl)cc3n2)cc(O)c1O` yielded a growth (NCI-H23 lung) of 101%, a growth (NCI-H226 lung) of 85.8% and a growth (NCI-H322M lung) of 113%. For the same molecule, the growth (HOP-62 NSCLC) was 97.2%, the growth (NCI-H460 lung) was 101% and the growth (HOP-92 NSCLC) was 102%. For the same molecule, the growth (NCI-H522 lung) was 88.6%, the growth (A549/ATCC NSCLC) was 106% and the growth (786-0 renal) was 95.7%. The growth (COLO 205 colon) was 108%, the growth (DU-145 prostate) was 104% and the growth (K-562 leukemia) was 81.5%. The growth (MALME-3M melanoma) was 107%, the growth (MDA-MB-231 breast) was 106% and the growth (RXF 393 renal) was 98.8%. The growth (SF-268 CNS) was 108%, the growth (SF-539 CNS) was 94.1% and the growth (UACC-257 melanoma) was 99.8%. It also gave a growth (M14 melanoma) of 102%.

For `COc1ccc(-c2cc(/C=C/C(=O)c3ccc(OC)c(OC)c3)[nH]n2)cc1`, the growth (NCI-H23 lung) was 32.7%, the growth (NCI-H226 lung) was 50.9% and the growth (NCI-H322M lung) was 26.1%. For the same molecule, the growth (HOP-62 NSCLC) was 8.64% (active), the growth (NCI-H460 lung) was -71.1% (active) and the growth (HOP-92 NSCLC) was 66.6%. The growth (NCI-H522 lung) was 1.47% (active), the growth (A549/ATCC NSCLC) was 29.2% and the growth (786-0 renal) was 13%. The growth (COLO 205 colon) was 24.5%, the growth (DU-145 prostate) was 0.792% (active) and the growth (K-562 leukemia) was -29.8% (active). For the same molecule, the growth (MALME-3M melanoma) was 63.1%, the growth (MDA-MB-231 breast) was 28.8% and the growth (RXF 393 renal) was 8.62% (active). The growth (SF-268 CNS) was 7.76% (active), the growth (SF-539 CNS) was -50.7% (active) and the growth (UACC-257 melanoma) was 73.9%. The growth (M14 melanoma) was 41.8%.

Work on `COc1cc(C(=O)/C=C/c2cc(-c3ccc4c(c3)OCO4)n[nH]2)cc(OC)c1OC` yielded a growth (NCI-H23 lung) of 24.5%, a growth (NCI-H226 lung) of 38.1% and a growth (NCI-H322M lung) of 19.3%. For the same molecule, the growth (HOP-62 NSCLC) was -22.7% (active), the growth (NCI-H460 lung) was -55.2% (active) and the growth (HOP-92 NSCLC) was 73%. The growth (NCI-H522 lung) was 17.4%, the growth (A549/ATCC NSCLC) was 28.8% and the growth (786-0 renal) was 12.8%. For the same molecule, the growth (COLO 205 colon) was 32.3%, the growth (DU-145 prostate) was 0.359% (active) and the growth (K-562 leukemia) was -17% (active). The growth (MALME-3M melanoma) was 68.5%, the growth (MDA-MB-231 breast) was 30.6% and the growth (RXF 393 renal) was 1.1% (active). For the same molecule, the growth (SF-268 CNS) was -8.16% (active), the growth (SF-539 CNS) was -51.9% (active) and the growth (UACC-257 melanoma) was 76.5%. It also gave a growth (M14 melanoma) of 81.4%.

`COc1cccc(-c2nn(-c3ccccc3)cc2-c2ccnc(NCCCNS(=O)(=O)c3ccc(C(F)(F)F)cc3)c2)c1` showed a growth (NCI-H23 lung) of 28.6%, a growth (NCI-H226 lung) of 36.6% and a growth (NCI-H322M lung) of 68.6%. The growth (HOP-62 NSCLC) was 61.3%, the growth (NCI-H460 lung) was 25.4% and the growth (HOP-92 NSCLC) was 5.37% (active). It also gave a growth (NCI-H522 lung) of 17.4%, a growth (A549/ATCC NSCLC) of 24.4% and a growth (786-0 renal) of 16.1%. The growth (COLO 205 colon) was -1.71% (active), the growth (DU-145 prostate) was 59.6% and the growth (K-562 leukemia) was 8.17% (active). The growth (MALME-3M melanoma) was 25.8%, the growth (MDA-MB-231 breast) was 6.9% (active) and the growth (RXF 393 renal) was -7.54% (active). It also gave a growth (SF-268 CNS) of 43.9%, a growth (SF-295 CNS) of 14.5% and a growth (SF-539 CNS) of 46.4%. It also gave a growth (M14 melanoma) of 22.1%.

`C#Cc1cc2c(N)c(C(=O)c3cc(OC)c(OC)c(OC)c3)[nH]c2cc1OC` showed a growth (NCI-H23 lung) of 43.1%, a growth (NCI-H226 lung) of 50% and a growth (NCI-H322M lung) of 43.2%. The growth (HOP-62 NSCLC) was 24.4%, the growth (NCI-H460 lung) was 15.6% and the growth (HOP-92 NSCLC) was -4.39% (active). For the same molecule, the growth (NCI-H522 lung) was -4.05% (active), the growth (A549/ATCC NSCLC) was 45.4% and the growth (786-0 renal) was 46.8%. For the same molecule, the growth (COLO 205 colon) was -16.3% (active), the growth (DU-145 prostate) was 19% and the growth (K-562 leukemia) was 13.4%. For the same molecule, the growth (MALME-3M melanoma) was 25.7%, the growth (MDA-MB-231 breast) was 49.2% and the growth (RXF 393 renal) was -5.3% (active). The growth (SF-268 CNS) was 49.6%, the growth (SF-539 CNS) was -23.6% (active) and the growth (UACC-257 melanoma) was 70.5%. The growth (M14 melanoma) was 19.9%.

`COc1ccc(-c2nc(Nc3ccc(-c4nc5ccccc5[nH]4)cc3)nc(N3CCOCC3)n2)cc1` gave a growth (NCI-H23 lung) of 11.3%, a growth (NCI-H226 lung) of 17.1% and a growth (NCI-H322M lung) of 27%. For the same molecule, the growth (HOP-62 NSCLC) was -27.3% (active), the growth (NCI-H460 lung) was 0.132% (active) and the growth (HOP-92 NSCLC) was -6.57% (active). For the same molecule, the growth (NCI-H522 lung) was 11.9%, the growth (A549/ATCC NSCLC) was 11.2% and the growth (786-0 renal) was -60% (active). For the same molecule, the growth (COLO 205 colon) was -43.7% (active), the growth (DU-145 prostate) was 38.5% and the growth (K-562 leukemia) was -22% (active). The growth (MALME-3M melanoma) was -65.7% (active), the growth (MDA-MB-231 breast) was 5.74% (active) and the growth (RXF 393 renal) was -67.5% (active). For the same molecule, the growth (SF-268 CNS) was 34.1%, the growth (SF-295 CNS) was -63.5% (active) and the growth (SF-539 CNS) was 0.307% (active). The growth (M14 melanoma) was -7.64% (active).
